# Results: the OligoGym collection
# Biological target: COMMD1
# Experiment: pooled miR-30 sensor sort-seq; sequence = guide strand
# Details: shRNA
# Note: reference of the scale not given here.
row,Sequence,sensor-assay potency score (higher = more potent)
1,TTGAGCTGAGTGCCTTGACTGA,-0.799
2,TTCTACCTCTGACAGCGTCTTC,-0.88
3,TTCTTCTACCTCTGACAGCGTC,-0.845
4,TGATACTTTCTTCTACCTCTGA,-0.273
5,TTGACTGAGACTTGCCATCAAC,-1.5
6,TTTCAACAACTCCAACTCCTTC,-0.622
7,TTTGGAAATGACAGCAGCTTGG,-0.686
8,TTTTGTCTTGTGGCTCTTCCAG,-0.915
9,TTTGACCTCATCAAATTCCAAA,-0.935
10,TTTGTCTTGTGGCTCTTCCAGA,-0.37
11,TTGCCATCAACTCTCCAGCTCA,-1.2
12,TATAATGGCAACAGGTGTGTGT,0.267

# Biological target: COMMD8
# Experiment: as above
# Details: shRNA
row,Sequence,sensor-assay potency score (higher = more potent)
1,TATTTCTCTTGACAGAGCCTGT,-1.04
2,TATTGCTGCTTTCTCAGCCTGG,-0.453
3,AATTATTTTGTGAAGAAGCTGC,0.272
4,TTTCTCTTGACAGAGCCTGTTT,-0.392
5,TTGATTTCATCTTTCCTACTTT,-0.353
6,TTTTACATCTAGATGCAGGCTT,0.949
